BAZ2B inh = blocks human BAZ2B; Potency, µM (titrated, usually from 114 µM), without a hit: top-dose activity change, negative = inhibition, most hits filed as inhibitors; actives 4.4% (n = 360,000); AlphaScreen BAZ2B-H3K14Ac peptide displacement; note: % is set by controls: 0 for no effect and ±100 for the full control effect; nearly all actives have a fitted effect of over 60% in size
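AlphaScreen displacement of biotin-H3(5-23)K14Ac peptide (50 nM final) from BAZ2B (50 nM final) in PBS pH 7.4, 0.01% Tween-20; complex preformed 30 min RT, then compounds (top 110 uM) 30 min RT, beads 20 min dark.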
GLS inh = blocks human kidney-isoform glutaminase activity; O94925; GLS enzymatic activity, qHTS titration; Potency, µM (doses to about 45.5 µM), inactives show top-dose activity change, negative = inhibition, usual class: inhibitors; actives 0.21% (n = 410,000); note: % is set by controls: 0 for no effect and ±100 for the full control effect
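Assay buffer: 45 mM KH2PO4 pH 8.2, 0.02% Tween-20. hKGA acts on L-glutamine (1 mM solution added); product glutamate is reported by an oxidase/peroxidase Amplex Red coupling, with fluorescence taken at baseline and 30 min.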
JMJD2A Tudor = blocks the human JMJD2A Tudor domain; O75164; AlphaScreen JMJD2A-Tudor / H3K4me3 peptide binding; Potency, µM (top dose mostly 114 µM), for inactives: top-dose activity change, negative = inhibition, actives largely listed as inhibitors; actives 4.4% (n = 390,000); AID 504339; note: % is set by controls: 0 for no effect and ±100 for the full control effect; nearly all actives have a fitted effect of over 50% in size
G9a block = G9a (human) methyltransferase inhibition. Potency, µM (top dose mostly 102 µM), inactives show at the highest dose activity, negative = inhibition, most hits filed as inhibitors. G9a H3K9 monomethylation, AlphaScreen, 2 h. AID 504332. Q96KQ7. actives 8.8% (n = 350,000); note: % is set by controls: 0 for no effect and ±100 for the full control effect; nearly all actives have a fitted effect of over 75% in size
Target sequence (Q96KQ7 913-1193 limits assumed): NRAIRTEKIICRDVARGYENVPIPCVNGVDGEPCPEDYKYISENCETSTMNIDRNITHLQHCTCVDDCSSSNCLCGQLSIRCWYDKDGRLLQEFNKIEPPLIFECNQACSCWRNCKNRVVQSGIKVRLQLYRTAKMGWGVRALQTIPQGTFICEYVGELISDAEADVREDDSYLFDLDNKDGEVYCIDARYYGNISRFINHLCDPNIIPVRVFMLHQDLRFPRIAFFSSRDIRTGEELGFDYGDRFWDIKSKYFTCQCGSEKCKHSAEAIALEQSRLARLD
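Quantitative HTS format: methyltransferase activity on a biotin-tagged H3K9 peptide is measured by AlphaScreen, using a rabbit anti-monomethyl-H3K9 antibody with streptavidin donor and anti-IgG acceptor beads. Final levels are 20 nM enzyme, 500 nM peptide, 20 uM SAM; 2 h RT.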
HP1b binding inh = blocks HP1-beta chromodomain binding to methylated histone tails. AID 540317. Potency, µM (titrated, usually from 114 µM), for the others: top-dose activity change, negative = inhibition, actives largely listed as inhibitors. AlphaScreen HP1-beta / biotin-H3K9me3 peptide binding. P83916. actives 0.56% (n = 390,000); note: nearly all actives have a fitted effect of over 70% in size
Target sequence (P83916 whole entry, looked up): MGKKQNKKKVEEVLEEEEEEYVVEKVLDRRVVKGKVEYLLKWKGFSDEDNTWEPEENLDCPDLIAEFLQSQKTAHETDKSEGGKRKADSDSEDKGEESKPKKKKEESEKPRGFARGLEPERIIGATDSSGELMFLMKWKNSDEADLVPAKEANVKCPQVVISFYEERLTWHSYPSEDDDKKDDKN
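AlphaScreen: HP1-beta (50 nM) preformed 30 min with biotin-H3(1-18)K9me3 peptide (50 nM) in PBS pH 7.4, 0.01% Tween-20. Compound added for 30 min at RT, then streptavidin donor/nickel chelate acceptor beads (10 ug/mL) for 30 min.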
* marks the source's active call; other numbers are inactive results; ? = inconclusive; / = no result given; ! = a repeat was not active; [ ] = dose if it differs, or a comment. The list is not random: actives were taken first. Their share in the collection is about 10%. Calls come from the whole dose curve; as a rule, active = well fitted curve in the direction sought with a large enough effect; inconclusive = small, poorly fitted or top-dose-only effect, or another doubt; inactive = no such curve, though single readings can be large; an effect the other way counts as inactive or inconclusive. Potency is the fitted concentration of half-maximal effect.

SMILES | BAZ2B inh | GLS inh | JMJD2A Tudor | G9a block | HP1b binding inh
Cc1c(P(=S)(c2ccccc2)c2ccccc2)[n+]2ccccc2n1C | -2.6% | -14.4% | -26.5% | 8.2% | 22.1%
CCOC(=O)c1c(C)n(Cc2ccco2)c2c1cc(O)c1ccccc12 | -10.6% | 15.3% | -18.3% | 15.8µM* | 6.8%
Cc1ccc2c(c1)CC1(CN2C)C(=O)NC(=O)N(C(C)C)C1=O (centres undefined) | 6.4% | -8.5% | 5.5%[57.1 µM] | 31.6µM* | -5.9%
Cc1nn(C)c(C)c1/C=C1/CC2C3CC=C4CC(O)CCC4(C)C3CCC2(C)C1=O (centres undefined) | -0.6% | 2.3% | -18.8% | 11.3%[59 µM] | 2.3%
O=C(Cc1ccccc1)N1CCN(Cc2ccccc2Cl)CC1 | 20µM* | 3.6% | 17.8µM* | 44.7µM* | ?
COc1cc2c(cc1OC)C(C)N(C(=O)c1nccnc1C(=O)O)CC2 (centres undefined) | ? | -12.6% | 50.1µM* | ? | -10.4%
CN1C[C@H](C(=O)N[C@]2(C)O[C@@]3(O)[C@@H]4CCCN4C(=O)[C@H](Cc4ccccc4)N3C2=O)C=C2c3cccc4[nH]cc(c34)C[C@H]21 | / | 17.6% | / | 12.6µM* | /
Cc1cccc(CN2CCc3nc(N4CCN(c5ccccn5)CC4)ncc3C2)c1 | 50.1µM* | -5.1% | 79.4µM* | ? | 6.1%
COc1ccc(C(O)P(=O)(Oc2ccccc2)Oc2ccccc2)cc1 (centres undefined) | -3.8% | 2.6% | 0.7% | -8.0%[2.33 µM] | -17.2%
COc1ccc(CCNCc2ccccc2)cc1 | 25.1µM* | -0.6% | 7.08µM* | 5.1%[2.33 µM] | ?
O=c1[nH]c(=O)n(CCc2ccccc2)c(O)c1C=NC1CC1 | 0.3% | -21.2% | 2.1% | -1.8% | 30.1%
CCOP(=O)(OCC)C1(O)C(=O)Nc2ccc(Br)cc21 (centres undefined) | -5.1% | -10.3% | -11.2% | 17.8µM* | 20.7%
CCC(C)N1C(=O)/C(=C\c2ccc(N3CCCCCC3)cc2)C(=O)NC1=S (centres undefined) | 44.7µM* | 150.0% | ? | 3.55µM* | ?
O=C(CN1CCOCC1)Nc1ccc(Br)cc1C(=O)c1ccccc1 | 0.8% | 0.1% | -10.5% | -7.2%[59 µM] | 7.8%
CCCCn1c(O)c(C=NC2CCCCC2N)c(=O)[nH]c1=O (centres undefined) | ? | 2.6% | -22.9% | 3.98µM* | 41.7%
COc1ccc(N/N=C/c2c(O)n(-c3cccc(C)c3)c(=O)[nH]c2=O)cc1 | -13.7% | 47.5% | -29.6% | 2.24µM* | 4.3%
CSCCC(c1nnnn1-c1c(C)cccc1C)N1CCC(n2c(=O)[nH]c3ccccc32)CC1 (centres undefined) | / | 39.8% | / | / | /
N[C@@]1(C(=O)O)CC[C@@H](C(=O)O)C1 | -1.2% | -4.0% | 50.1µM* | 29.9µM*! | -16.1%
CN(C)c1ccc(C=C2C(=O)NC(=O)NC2=O)cc1 | / | 0.8% | -1.4% | / | 1.0%[57 µM]
Cc1cccc(-n2c(-c3ccc([N+](=O)[O-])cc3)nc3ccccc3c2=O)c1 | -5.0% | -8.9% | -34.3% | 20.1%[59 µM] | 9.6%
O=C(CN1CC(c2ccccc2)CC1=O)Nc1ccc(F)cc1 (centres undefined) | 4.4% | 3.2% | -11.3% | -3.2%[59 µM] | 37.5%
CC(C)=CCN1CC[C@@]2(C)c3cc(O)ccc3C[C@@H]1C2C (some centres undefined) | / | 31.7% | -7.6% | / | 44.0%
COC(=O)C1=C(c2ccc3ccccc3c2)C[C@@H]2CC[C@H]1N2C(=O)NCc1ccco1 | 50.1µM* | -6.0% | ? | 10.4%[0.501 µM] | -15.6%
COC(=O)C1=C(c2ccc(Cl)c(C(F)(F)F)c2)C[C@@H]2CC[C@H]1N2C(=O)NC1CCCCC1 | -9.1% | -2.7% | -7.9% | -5.7%[0.501 µM] | 57.9%
Cc1cccc(CN2CCN(C(=O)Cc3ccccc3)CC2)c1 | 79.4µM* | -6.9% | 6.31µM* | 28.2µM* | ?
SMILES | BAZ2B inh | GLS inh | JMJD2A Tudor | G9a block | HP1b binding inh
O=C1C2CCCC1C(N1CCCCC1)CC2 (centres undefined) | ? | 5.3% | -20.0% | -20.3% | 24.2%
CCCCn1c(O)c(C(C)=NCC2CCCO2)c(=O)[nH]c1=O (centres undefined) | 7.2% | 4.5% | -18.9% | -1.7%[59 µM] | -0.3%
COc1ccc(CCNCc2ccncc2)cc1 | 56.2µM* | -2.2% | 1.26µM* | ? | ?
O=C1NC(=O)N(Cc2ccco2)C(=O)/C1=C/C=C/c1ccco1 | 31.6µM* | 44.2% | 35.5µM* | -175.1%[59 µM] | 11.2µM*
COc1ccc(C(CC(C)=O)c2c(O)c3ccccc3oc2=O)cc1OC (centres undefined) | / | -2.2% | / | / | /
c1ccc2c(c1)OCC(C1=NCCN1)O2 (centres undefined) | ? | -7.0% | 8.6% | 28.2µM* | 40.6%
COC(=O)C1=C(c2ccc(F)cc2F)C[C@@H]2CC[C@H]1N2C | 7.7% | -2.9% | -8.3% | -2.1%[2.33 µM] | 32.2%
O=C1c2ccccc2C(=O)N1SC1CCCCC1 | 2.1% | ? | ? | 2µM* | -7.8%
O=C1NC(=O)C(=Cc2ccco2)C(=O)N1 | / | 11.2µM* | 44.7µM* | / | -34.3%[57 µM]
CC(=O)Nc1ccc(C=C2C(=O)NC(=O)NC2=O)cc1 | / | 0.7% | -9.0% | / | 40.1%
CN1CCC(O)(c2cccs2)C(C(=O)c2cccs2)C1 (centres undefined) | -17.8% | -0.3% | -17.6% | 25.1µM* | 6.2%
CCNC(=O)[C@H]1O[C@@H](n2cnc3c(N)ncnc32)[C@H](O)[C@@H]1O | -6.6% | -6.7% | -0.7% | 7.2%[59 µM] | 37.3%
Nc1c(C(=O)NC2CCCC2)c2nc3ccccc3nc2n1CC1CCCO1 (centres undefined) | 121.6% | 2.0% | 106.8% | 165.5% | 231.8%
O=c1[nH]c(=O)n(C2CCCCC2)c(O)c1C=NCCCn1ccnc1 | 3.5% | 0.5% | -27.1% | -13.0%[12.7 µM] | 13.2%
Cc1ccc(OC(=O)c2ccc(Br)o2)cc1 | 23.9% | -8.0% | -7.5%[11.4 µM] | 41.7% | 32.2%
CC(=O)N1CCN(c2ccc(OC[C@H]3CO[C@](Cn4ccnc4)(c4ccc(Cl)cc4Cl)O3)cc2)CC1 | 35.5µM* | 15.1% | 25.1µM* | 10µM* | ?
COC(=O)C1=C(c2cc3ccccc3o2)C[C@@H]2CC[C@H]1N2C(=O)NCCNC(C)=O | / | 7.7% | -3.6% | / | 28.6%
C[n+]1c(-c2ccccc2)cc(CCCCc2cc(-c3ccccc3)[n+](C)c(-c3ccccc3)c2)cc1-c1ccccc1 | ? | 0.0% | ? | 39.8µM* | -19.5%
Nc1ncnc2c1ncn2[C@@H]1O[C@H](COP(=O)(O)CP(=O)(O)OP(=O)(O)O)[C@@H](O)[C@H]1O | / | / | / | 12.6µM*! | /
Cc1ccc(-n2c(O)c(/C=N/Nc3ccccc3)c(=O)[nH]c2=O)cc1C | -23.7% | 24.9% | -23.8% | 7.94µM* | 25.3%
Cc1cccc(-n2c(C)n[nH]c2=S)c1C | 4.7% | 22.5% | 44.7µM* | ? | 44.6%
COc1cccc(C(=O)C2CCCN(Cc3ccccn3)C2)c1 (centres undefined) | -10.2% | 12.1% | -19.2% | / | 6.7%
O=c1oc2ccccc2c(O)c1C(c1ccc([N+](=O)[O-])cc1)c1c(O)c2ccccc2oc1=O | 56.2µM* | ? | ? | 39.8µM* | 0.8%
O=C1CC(=O)N(c2ccccc2)C(=O)N1 | / | 12.9% | -1.4% | / | 21.5%

Compound activity: PubChem, National Center for Advancing Translational Sciences (NCATS)
